# Results filed as inconclusive are left out. The source made the active and inactive calls. The calls were made as follows: active = hit-call score of the fitted dose curve at least 0.9, where 1 is the maximum; inconclusive = response in the unintended direction; inactive = score below 0.9.
# Target: human Matrix Metalloproteinase-7 (MMP7), MMP7 (gene 4316) (UniProt P09237)
# Assay: NVS_ENZ_hMMP7: NovaScreen (NVS) Enzymatic Assay for human Matrix Metalloproteinase-7 (MMP7) (AID 2283183)
# Description: NVS_ENZ_hMMP7 is a biochemical, single-readout assay that uses extracted gene-proteins in a cell-free assay. Measurements were taken 1 hour after chemical dosing in a 96-well plate.NVS_ENZ_hMMP7 is one of one assay component(s) measured or calculated from the NVS_ENZ_hMMP7 assay. It is designed to make measurements of enzyme activity, a form of enzyme reporter, as detected with fluorescence intensity signals by Fluorescence technology.Data from the assay component NVS_ENZ_hMMP7 was analyzed into 1 assay endpoint. This assay endpoint, NVS_ENZ_hMMP7, was analyzed in the positive analysis fitting direction relative to DMSO as the negative control and baseline of activity. Using a type of enzyme reporter, loss-of-signal activity can be used to understand changes in the enzymatic activity as they relate to the gene MMP7. Furthermore, this assay endpoint can be referred to as a primary readout, because this assay has produced multiple assay endpoints where this one serves a enzymatic activity function. To generalize the intended target to other relatable targets, this assay endpoint is annotated to the protease intended target family, where the subfamily is matrix metalloproteinase.
# Binding assays used specific radioligands (tritiated, iodinated) with non-radioactive competitive displacement ligands in agonist or antagonist protocols (as indicated) and various reference compounds and inhibitors to titrate specific binding to receptors and transporters. Most enzyme assays (CYPs, kinases, phosphatases, proteases, HDACs) used recombinant protein and specific substrates (fluorescence mostly, some colorimetric and radioactive) and inhibitors, followed by a biochemical separation of substrate and product. All assays for the biochemical HTS were initially run in duplicate at a single concentration (10 uM for CYP450 assays and 25 uM for all others). Assay-chemical combinations meeting a pre-defined threshold (e.g., 30% inhibition and other criteria defined below) were then run in singleton concentration-response format with maximum concentration of 20 uM for CYPs and 50 uM for all others. Each assay was run with positive and negative controls, and concurrent controls on every plate. The follow-up (secondary) screen tested active chemical-pairs in concentration series, as well as a few additional assays not tested in the primary screen, some selected negative inactives, and several cases re-run in the concentration series for confirmatory purposes.
# human Matrix Metalloproteinase-7 (MMP7), MMP7 (gene 4316), sequence (P09237 whole entry, looked up): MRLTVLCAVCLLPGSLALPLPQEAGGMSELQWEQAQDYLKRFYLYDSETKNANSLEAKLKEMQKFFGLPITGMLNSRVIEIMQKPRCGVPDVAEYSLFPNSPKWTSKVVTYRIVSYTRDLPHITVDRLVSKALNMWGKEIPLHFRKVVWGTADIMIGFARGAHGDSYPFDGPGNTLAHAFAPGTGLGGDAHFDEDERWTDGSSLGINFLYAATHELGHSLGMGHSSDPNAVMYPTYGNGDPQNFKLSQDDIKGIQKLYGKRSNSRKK
row,Structure (SMILES),outcome
1,Nc1ccc(S(=O)(=O)c2ccc(N)cc2)cc1,inactive
2,CN1CCN(Cc2cc(-c3ccc4[nH]c(=O)oc4c3)co2)[C@@H](c2ccc(F)cc2)C1,inactive
3,Cc1oc(-c2ccccc2)nc1CCOc1cccc2c1ccn2CCC(=O)O,inactive
4,CCCCCCCCCCCC(=O)OC,inactive
5,C[Si]1(C)O[Si](C)(C)O[Si](C)(C)O[Si](C)(C)O1,inactive
6,CCCCCCC(=O)OCC,inactive
7,CNC(=O)[C@H]1O[C@@H](n2cnc3c(NCc4cc(Cl)ccc4OCc4cc(C)no4)ncnc32)[C@H](O)[C@@H]1N,inactive
8,OC[C@@H](O)[C@@H](O)[C@H](O)[C@H](O)CO,inactive
9,CC(C)(C)c1cc(O)c(C(C)(C)C)cc1O,inactive
10,O=[N+]([O-])C(CO)(CO)CO,inactive
11,CC=Cc1ccc(O)c(OC)c1,inactive
12,CN[C@H]1CC[C@@H](c2ccc(Cl)c(Cl)c2)c2ccc(S(N)(=O)=O)cc21,inactive

# From PubChem BioAssay (EPA / NIEHS)
